Screening results from PubChem BioAssay.
Mtb MbtI inh: MbtI salicylate synthase inhibitors, primary screen, biochemical, fluorescence intensity | P9WFX0 | purified MbtI enzyme, fluorescence intensity read-out | inhibition, % (no concentration beside the values) | hit rate 0.89% among 100,000 | AID 493033, 2011; in the data active = inhibition mostly above about 56%, no sharp cut-off; inactive = mostly below about 77%
Target sequence (P9WFX0 whole entry, looked up): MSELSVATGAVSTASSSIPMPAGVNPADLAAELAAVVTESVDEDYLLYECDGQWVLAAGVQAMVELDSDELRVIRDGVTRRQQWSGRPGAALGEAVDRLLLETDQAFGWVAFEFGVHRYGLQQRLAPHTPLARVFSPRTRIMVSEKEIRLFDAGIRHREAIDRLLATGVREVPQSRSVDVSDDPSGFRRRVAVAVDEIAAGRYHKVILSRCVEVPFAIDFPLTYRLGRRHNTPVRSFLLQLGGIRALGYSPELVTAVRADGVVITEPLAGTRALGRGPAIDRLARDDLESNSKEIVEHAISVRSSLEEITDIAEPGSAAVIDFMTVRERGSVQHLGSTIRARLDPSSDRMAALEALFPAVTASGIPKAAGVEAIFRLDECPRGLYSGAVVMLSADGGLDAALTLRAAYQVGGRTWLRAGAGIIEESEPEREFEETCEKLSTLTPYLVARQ
Mtb MenB inh: M. tuberculosis MenB inhibitors, primary screen, biochemical, absorbance | MenB enzyme assay, absorbance read-out | inhibition, % (test concentration not listed) | hit rate 0.43% among 100,000; in the data active = inhibition above about 21%, passing the limit was not always enough
AID504770: growth inhibition of E. coli YBA685, primary screen, V. cholerae RctB inhibitors; E. coli YBA685 rctB-dependent plasmid, OD600 growth, 3 h; active compounds read low; z-score (no concentration beside the values); hit rate 0.27% among 130,000; AID 504770, 2011; in the data active = z-score below about -2, passing the limit was not always enough
Polio RdRp inh: poliovirus RdRp elongation inhibitors, primary screen, biochemical, fluorescence polarization, total intensity. Genome polyprotein (Poliovirus type 1 (strain Mahoney)), P03300. poliovirus polymerase elongation; active compounds read low. % elongation, % (compound at 16.7 µg/mL). hit rate 0.66% among 150,000. AID 588519, 2011; in the data active = % elongation below about 90%
Each line names hits and unclear results; the compound was inactive in the other large screens; ! = not confirmed by another sample. A selection: hits, their analogues and other compounds. The true share with any hit is near 1.4%.

C=CCn1c(C)cc(C(=O)CSc2nnc3ccccn23)c1C	none (no result: Mtb MenB inh)
CCc1c(C)nc(SCCOc2ccc(OC)cc2)[nH]c1=O	none (no result: Mtb MbtI inh, Mtb MenB inh, Polio RdRp inh)
Brc1cccc(-c2nnc(Nc3ccccc3)o2)c1	none (no result: Mtb MbtI inh, Mtb MenB inh, Polio RdRp inh)
CCOC(=O)c1cc(-c2ccccn2)nc2c1c(=O)n(CC(=O)OC)c(=O)n2Cc1ccccc1	Polio RdRp inh 81
CC(C)(C)N(N)C(=S)NCc1ccc(F)cc1	Mtb MbtI inh 90.0, Polio RdRp inh 86.0
CCc1cc(Br)ccc1NC(C)=O	AID504770 -2.65 (no result: Mtb MbtI inh, Mtb MenB inh, Polio RdRp inh)
CCSc1nc2ccccc2[nH]1	none (no result: Mtb MbtI inh, Mtb MenB inh, Polio RdRp inh)
O=c1oc(-c2cc3ccccc3s2)ns1	Polio RdRp inh 85 (no result: Mtb MbtI inh)
O=C1c2ccccc2C(=O)N1CCSc1ccccc1	none
Cc1ccc(Cl)cc1N1CCN(C(CC(=O)O)C(=O)c2ccc(F)cc2)CC1 (stereo not given)	Mtb MenB inh 31, Polio RdRp inh 70
CCOCCCNC1CC(C)CC(C)(C)C1 (stereo not given)	AID504770 -2.2
S=c1[nH]c2ccccc2n1Cc1ccccc1	Mtb MbtI inh 84
Cc1ccc(-n2c(C)cc(/C=N/NC3CCS(=O)(=O)C3)c2C)cc1 (stereo not given)	none
CCCCN1C(=O)c2[nH]nc(-c3ccccc3O)c2C1c1ccccc1 (stereo not given)	none
Cc1c(C(=O)N2CCc3ccccc32)sc2nc3n(c(=O)c12)CCC3	none
CC(=O)Oc1ccc(-c2ccccc2)cc1	none
N/C(=N\N=C1CCCCCC1)SCn1nnc2ccccc2c1=O	Polio RdRp inh 90
CCNS(=O)(=O)c1ccc(NC(=O)Cc2ccc(OC)cc2)cc1	none
O=C(O)CCCS(=O)(=O)c1ccccc1	Mtb MenB inh 35
COc1ccc(-c2c(C#N)c(N)nc(OC)c2C#N)cc1	none
S=C(NCCN1CCOCC1)Nc1ccccc1	none
CCOc1ccccc1C(=O)N[C@H](C(=O)Nc1nccs1)C(C)C	none
NC(=S)NN=C1C2CC3CC(C2)CC1C3	Polio RdRp inh 82.0
CC(=O)NC(NC(C)=O)c1ccc2c(c1)OCO2	Mtb MenB inh 31.4
COc1ccccc1NC(=O)CSc1nnc(N)s1	Polio RdRp inh 83 (no result: Mtb MbtI inh, Mtb MenB inh, AID504770)
C1CNCC(CN2CCCC2)C1 (stereo not given)	Mtb MenB inh 46.4
C[N+]1(C)CCOC12CCCCC2	Mtb MenB inh 45
N=C(N)c1cccc(NC(=O)Nc2cccc(C(=N)N)c2)c1	Polio RdRp inh 88.0 (no result: Mtb MbtI inh)
O=C1OC(c2ccccc2)OC(=O)C1=Cc1cccc(OCc2ccccc2)c1 (stereo not given)	none
COc1cccc(N2C(=O)CC(Sc3ccccc3N)C2=O)c1 (stereo not given)	none (no result: Mtb MbtI inh, Mtb MenB inh, Polio RdRp inh)
O=C(NC1CCCCC1)Sc1ccc(Cl)cc1	Mtb MbtI inh 75.6
Cc1cccc2nc(=S)n(C(=O)c3ccc(F)cc3)n12	Polio RdRp inh 74 (no result: Mtb MbtI inh)
C=C/C=C(\C=C(C)C)N(C(=O)NC1CCCCC1)C1=NCCCS1	Mtb MenB inh 28.9
NCCNCC1COC2(CCCCCCCCCCC2)O1 (stereo not given)	AID504770 -2.85
Nc1cc(=O)[nH]c(SCC(=O)Nc2ccccc2)n1	none
COc1ccccc1C1(C#N)CCOCC1	none
NCc1ccc(C(=O)O)o1	none
CC(=S)Nc1ccc2c(c1)OCO2	Mtb MbtI inh 72.7, Polio RdRp inh 72.0
CSc1nc2c(sc(=S)n2-c2ccccc2C)c(=O)n1-c1ccccc1C	Mtb MbtI inh 61.8
C=C(C)CN1C(=O)C(O)(c2c[nH]c3ccccc23)c2ccccc21 (stereo not given)	none
Nn1cnn(CC(=O)Nc2nccs2)c1=S	Polio RdRp inh 74.0 (no result: Mtb MbtI inh)
Cc1ccc(S(=O)(=O)N(CC(=O)O)C2CCCCCC2)cc1	none
CCOC(=O)C1CCN(C(=O)Cn2ncc3ccccc32)CC1	none (no result: Mtb MbtI inh, Mtb MenB inh, Polio RdRp inh)
CC1CCCC(C)N1C(=O)CSc1nnc(-c2ccccc2)n1N (stereo not given)	none
NC(=S)Cc1ccc(CC(N)=S)o1	Mtb MbtI inh 82.1
O/N=C/c1c(O)ccc2ccccc12	Mtb MenB inh 32
Cc1nc2c3cccnc3nn2c(C)c1CCC(=O)NCc1ccccc1	none (no result: Mtb MbtI inh, Mtb MenB inh, AID504770)
COc1ccccc1N1CCN(CCCC#N)CC1	none
CSc1nc(NC(C)C)nc(N(C)C(N)=O)n1	none
CCC(c1nc2ccccc2c(=O)n1-c1ccccn1)N1C(=O)c2ccccc2C1=O (stereo not given)	none
Cc1ccc(C(=O)CSC2=NCCCCC2)cc1	Mtb MenB inh 33.1
Nc1nnnn1/N=C1/C(=O)Nc2ccc(Br)cc21	Polio RdRp inh 72 (no result: Mtb MbtI inh)
COc1ccc(-c2csc(Nc3ccccc3)n2)cc1OC	none
S=C(Cc1ccc2c(c1)OCCO2)N1CCOCC1	Mtb MbtI inh 92, Polio RdRp inh 83
COc1ccccc1NC(=O)CON	none (no result: Mtb MbtI inh, Mtb MenB inh, Polio RdRp inh)
CS(=O)(=O)c1nc(-c2ccc(Br)cc2)n[nH]1	Mtb MbtI inh 90
COc1ccc(OC)c(-c2nnc3n(Cc4ccc(C)cc4)c(=O)c4ccccc4n23)c1	Polio RdRp inh 64 (no result: Mtb MbtI inh, Mtb MenB inh, AID504770)
CN(C)c1ccc(C2=CC=CC(=C3C=CC(=[N+](C)C)C=C3)O2)cc1	Mtb MbtI inh 84
CC(C)C(=O)Nc1cccc2nsnc12	none (no result: Mtb MbtI inh)
CCc1ccc2c(CSc3nnc(-c4ccco4)o3)cc(=O)oc2c1	none
S=c1[nH]c2ccccc2n1CCOc1ccccc1	Mtb MbtI inh 95
CC(OC(=O)c1ccc(Cl)c(S(N)(=O)=O)c1)c1nnc(-c2cccs2)o1 (stereo not given)	none
CC(=O)c1ccc(NC(=O)C2=CC(c3cccs3)=NS(=O)(=O)N2C)cc1	Polio RdRp inh -12 (no result: Mtb MbtI inh, Mtb MenB inh, AID504770)
CCCN(CCC)C(=O)Nc1ccc(CC)cc1	none
CCOC(=O)c1[nH]c(CSc2cccc[n+]2[O-])c(C(=O)OCC)c1C	Polio RdRp inh 66.0
CCN(CC)C(=O)NC1CCCCCC1	none
Cc1sc(/N=C/c2ccc(Cl)c(Cl)c2)c(C#N)c1C	none (no result: Mtb MbtI inh)
O=S(=O)(/C=C/c1ccccc1)N1CCCCC1	none (no result: Mtb MbtI inh, Mtb MenB inh, Polio RdRp inh)
CN(C)c1ccc(NC(=O)CSc2nc(N)cc(=O)[nH]2)cc1	Mtb MenB inh 28
CCOCCC(=O)N1CCCCC1CC (stereo not given)	none
O=C(NN1C(=O)c2ccccc2C1=O)C(O)c1ccccc1 (stereo not given)	none
c1ccc(N2CN3CN2CN3c2ccccc2)cc1	none
COc1cccc(-c2nc(SCC(=O)N3CCCC3)n3[nH]c(=O)cc3n2)c1	none
Cc1ccc(Cl)cc1NC(=O)c1oc2c(c1C)-c1[nH]ncc1CC2	Polio RdRp inh 78.0 (no result: Mtb MbtI inh, Mtb MenB inh, AID504770)
CCC(C)[C@@H](CO[C@@H](Cc1ccccc1)C(=O)N[C@@H](CCS(C)(=O)=O)C(=O)OC(C)C)NC[C@@H](N)CS (stereo not given in full)	Mtb MbtI inh 66.8 (no result: AID504770)
Cc1ccc(NC(=O)CSC(=N)N)cc1	none
c1ccc(-c2nnc3n2N=C(c2cccs2)CS3)cc1	none
CCOc1ccccc1-c1cc(C(=O)Nc2ccon2)c2ccccc2n1	none (no result: Mtb MbtI inh, Mtb MenB inh, Polio RdRp inh)
CCOC(=O)c1c(NC(=O)/C(C#N)=C/c2ccc(OC)cc2)sc2c1CCC2	none (no result: Mtb MbtI inh, Mtb MenB inh, AID504770)
CO/N=C1\CN(c2nc3c(cc2F)c(=O)c(C(=O)O)cn3C2CC2)CC1CN (stereo not given)	AID504770 -3.6 (no result: Mtb MbtI inh)
Oc1c(/C=N/n2cnnc2)sc2ccccc12	Mtb MbtI inh 71
